Test results reported in PubChem BioAssay AID1159580 (chemical genetic matrix, 2015).
The campaign covered roughly 5,500 compounds. About 2,000 (36%) were called active. Inconclusive results (about 18%) are left out. No stated cut-off is given here; in the data, active means normalized growth mostly below about 0.91 (no sharp cut-off); inconclusive means no clear call, values can overlap the other calls; inactive means mostly above about 0.92. The list shows a part of the results.

Test: chemical genetic growth profiling, strain panel (AID 1159580);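 further: tested at 20 µM; growth read once vehicle control cultures reached saturation at 30 °C; 1 = growth at the plate median or of vehicle wells; lower values mean less growth of the strain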
Settings: growth OD

Measured: normalized growth

O=c1cc(-c2ccc(O)cc2)oc2cc(O[C@@H]3O[C@H](CO)[C@@H](O)[C@H](O)[C@H]3O)cc(O)c12
inactive: S. cerevisiae deletion strains, locus YJR075W, strain HOC1, active compounds read low 0.993 | S. cerevisiae deletion strains, locus YKL009W, strain mrt4, active compounds read low 0.936 | S. cerevisiae deletion strains, locus YKL068W, active compounds read low 0.989 | S. cerevisiae deletion strains, locus YKL085W, strain MDH1 (second series), active compounds read low 0.974 | S. cerevisiae deletion strains, locus YKL085W, strain MDH1, active compounds read low 0.974 | S. cerevisiae deletion strains, locus YKL160W, strain elf1, active compounds read low 0.985 | S. cerevisiae deletion strains, locus YKR001C, strain vps1, active compounds read low 0.958 | S. cerevisiae deletion strains, locus YKR026C, strain gcn3, active compounds read low 1.01 | S. cerevisiae deletion strains, locus YKR091W, strain srl3, active compounds read low 1 | S. cerevisiae deletion strains, locus YLL001W, strain dnm1, active compounds read low 1.01 | S. cerevisiae deletion strains, locus YLL026W, active compounds read low 1.01 | S. cerevisiae deletion strains, locus YLL041C, strain sdh2, active compounds read low 1 | S. cerevisiae deletion strains, locus YLR027C, strain aat2, active compounds read low 0.997 | S. cerevisiae deletion strains, locus YLR039C, strain RIC1, active compounds read low 0.996 | S. cerevisiae deletion strains, locus YLR058C, strain SHM2, active compounds read low 0.989 | S. cerevisiae deletion strains, locus YLR102C, strain apc9, active compounds read low 0.968 | S. cerevisiae deletion strains, locus YLR113W, strain HOG1, active compounds read low 1.03 | S. cerevisiae deletion strains, locus YLR221C, strain rsa3, active compounds read low 1.04 | S. cerevisiae deletion strains, locus YLR258W, strain gsy2, active compounds read low 0.996 | S. cerevisiae deletion strains, locus YLR262C, strain YPT6 (second series), active compounds read low 1.02 | S. cerevisiae deletion strains, locus YLR262C, strain YPT6, active compounds read low 0.971 | S. cerevisiae deletion strains, locus YLR268W, strain sec22, active compounds read low 0.963 | S. cerevisiae deletion strains, locus YLR320W, strain mms22, active compounds read low 1.05 | S. cerevisiae deletion strains, locus YLR330W, strain CHS5, active compounds read low 0.985 | S. cerevisiae deletion strains, locus YLR342W, strain FKS1 (second series), active compounds read low 0.98 | S. cerevisiae deletion strains, locus YLR342W, strain FKS1, active compounds read low 1.01 | S. cerevisiae deletion strains, locus YLR357W, strain rsc2, active compounds read low 1.01 | S. cerevisiae deletion strains, locus YLR370C, strain arc18, active compounds read low 0.976 | S. cerevisiae deletion strains, locus YLR371W, strain rom2, active compounds read low 0.964 | S. cerevisiae deletion strains, locus YLR384C, strain iki3, active compounds read low 1.01 | S. cerevisiae deletion strains, locus YLR418C, strain cdc73, active compounds read low 0.964 | S. cerevisiae deletion strains, locus YML016C, strain PPZ1, active compounds read low 0.988 | S. cerevisiae deletion strains, locus YML032C, strain rad52, active compounds read low 0.973 | S. cerevisiae deletion strains, locus YML120C, strain ndi1, active compounds read low 0.986 | S. cerevisiae deletion strains, locus YML124C, strain tub3, active compounds read low 0.983 | S. cerevisiae deletion strains, locus YMR058W, strain fet3, active compounds read low 1.02 | S. cerevisiae deletion strains, locus YMR078C, strain ctf18, active compounds read low 1.01 | S. cerevisiae deletion strains, locus YMR125W, strain sto1, active compounds read low 0.968 | S. cerevisiae deletion strains, locus YMR129W, active compounds read low 1 | S. cerevisiae deletion strains, locus YMR205C, strain PFK2, active compounds read low 1.01 | S. cerevisiae deletion strains, locus YMR223W, strain ubp8, active compounds read low 1.01 | S. cerevisiae deletion strains, locus YMR231W, strain pep5, active compounds read low 1 | S. cerevisiae deletion strains, locus YMR307W, strain GAS1, active compounds read low 1.02 | S. cerevisiae deletion strains, locus YNL067W, strain RPL9B, active compounds read low 1.01 | S. cerevisiae deletion strains, locus YNL071W, strain lat1, active compounds read low 0.995 | S. cerevisiae deletion strains, locus YNL153C, strain GIM3, active compounds read low 1 | S. cerevisiae deletion strains, locus YNL183C, strain NPR1, active compounds read low 0.975 | S. cerevisiae deletion strains, locus YNL209W, strain ssb2, active compounds read low 0.994 | S. cerevisiae deletion strains, locus YNL233W, strain BNI4, active compounds read low 0.987 | S. cerevisiae deletion strains, locus YNL248C, strain rpa49, active compounds read low 1.08 | S. cerevisiae deletion strains, locus YNL250W, strain rad50, active compounds read low 0.98 | S. cerevisiae deletion strains, locus YNL271C, strain bni1, active compounds read low 0.975 | S. cerevisiae deletion strains, locus YNL298W, strain CLA4, active compounds read low 0.98 | S. cerevisiae deletion strains, locus YNL307C, strain MCK1, active compounds read low 0.973 | S. cerevisiae deletion strains, locus YNL322C, strain KRE1 (second series), active compounds read low 0.993 | S. cerevisiae deletion strains, locus YNL322C, strain KRE1, active compounds read low 0.987 | S. cerevisiae deletion strains, locus YNR049C, strain mso1, active compounds read low 1.03 | S. cerevisiae deletion strains, locus YNR052C, strain pop2, active compounds read low 0.997 | S. cerevisiae deletion strains, locus YOL012C, strain htz1 0.98 | S. cerevisiae deletion strains, locus YOL147C, strain pex11, active compounds read low 0.978 | S. cerevisiae deletion strains, locus YOR001W, strain rrp6, active compounds read low 1.04 | S. cerevisiae deletion strains, locus YOR061W, strain CKA2, active compounds read low 0.979 | S. cerevisiae deletion strains, locus YOR069W, strain VPS5, active compounds read low 0.978 | S. cerevisiae deletion strains, locus YOR070C, strain gyp1, active compounds read low 1.02 | S. cerevisiae deletion strains, locus YOR080W, strain dia2, active compounds read low 1.01 | S. cerevisiae deletion strains, locus YOR083W, strain WHI5, active compounds read low 0.974 | S. cerevisiae deletion strains, locus YOR106W, strain vam3, active compounds read low 0.966 | S. cerevisiae deletion strains, locus YOR136W, strain idh2, active compounds read low 0.958 | S. cerevisiae deletion strains, locus YOR144C, strain elg1, active compounds read low 0.98 | S. cerevisiae deletion strains, locus YOR184W, strain ser1, active compounds read low 1 | S. cerevisiae deletion strains, locus YOR231W, strain MKK1, active compounds read low 1.05 | S. cerevisiae deletion strains, locus YOR265W, strain rbl2, active compounds read low 1.01 | S. cerevisiae deletion strains, locus YOR270C, strain vph1, active compounds read low 1.06 | S. cerevisiae deletion strains, locus YOR290C, strain snf2, active compounds read low 0.961 | S. cerevisiae deletion strains, locus YOR316C, strain cot1, active compounds read low 0.969 | S. cerevisiae deletion strains, locus YPL051W, strain arl3, active compounds read low 1.03 | S. cerevisiae deletion strains, locus YPL078C, strain atp4, active compounds read low 0.968 | S. cerevisiae deletion strains, locus YPL106C, strain sse1, active compounds read low 1 | S. cerevisiae deletion strains, locus YPL240C, strain hsp82, active compounds read low 1.01 | S. cerevisiae deletion strains, locus YPL241C, strain CIN2, active compounds read low 0.994 | S. cerevisiae deletion strains, locus YPL256C, strain CLN2, active compounds read low 1 | S. cerevisiae deletion strains, locus YPR119W, strain clb2, active compounds read low 0.989 | S. cerevisiae deletion strains, locus YPR141C, strain kar3, active compounds read low 0.968 | S. cerevisiae deletion strains, locus YPR163C, strain tif3, active compounds read low 0.982 | S. cerevisiae deletion strains, locus YPR167C, strain met16, active compounds read low 0.979 | S. cerevisiae deletion strains, strain wtn01, active compounds read low 0.955 | S. cerevisiae strains, strain wild type, active compounds read low 0.993
